Assay results as given in PubChem BioAssay AID1009 (NMMLSC, 2008).
Hit rate of the full screen: of about 190,000 compounds, about 200 (0.11%) were called active. Cut-off read from the data, not from the text of the source: active = inhibition above about 40%. This excerpt belongs to a sample that is enriched for actives.

Target: Induced myeloid leukemia cell differentiation protein Mcl-1 (Homo sapiens) (UniProt Q07820)
Experiment: Mcl-1/Bim interaction disruptors – biochemical, bead-based flow cytometry, multiplex, primary screen (AID 1009);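 note: 0% = no compound tracer wells and 100% = peptide blocker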
Details: Bim peptide-Mcl-1 binding, at 10 µM, stronger effect = higher value

Sequence of Induced myeloid leukemia cell differentiation protein Mcl-1 (Homo sapiens) (Q07820 whole entry, looked up): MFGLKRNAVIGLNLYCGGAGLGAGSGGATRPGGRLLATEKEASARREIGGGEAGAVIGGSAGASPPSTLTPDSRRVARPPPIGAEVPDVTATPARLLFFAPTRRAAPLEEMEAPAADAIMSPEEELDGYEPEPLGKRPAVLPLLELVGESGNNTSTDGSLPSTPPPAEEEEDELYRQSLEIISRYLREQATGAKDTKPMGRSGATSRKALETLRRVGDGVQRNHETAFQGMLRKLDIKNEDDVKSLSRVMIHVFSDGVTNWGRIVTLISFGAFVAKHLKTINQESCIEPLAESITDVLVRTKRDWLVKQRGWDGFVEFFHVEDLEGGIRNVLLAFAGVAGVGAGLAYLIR

SMILES | inhibition
Cc1ccc2[nH]cc(CCCN3C(=O)c4ccccc4C3=O)c2c1 | -3% (inactive)
CCO[C@H]1OC(C(=O)N2CCOCC2)=C[C@@H](c2ccc3c(c2)OCO3)[C@@H]1CCCO | -2% (inactive)
CC1CCC(C(C)C)C(=O)/C1=C\c1ccc(NC(=O)CCC(=O)O)cc1 (configuration not stated) | 0% (inactive)
COC(=O)c1cc(NC(=O)c2cccnc2)ccc1N1CCOCC1 | -2% (inactive)
COc1cccc(NC(=O)CS(=O)(=O)c2cn(CC(=O)N3CCOCC3)c3ccccc23)c1 | 1% (inactive)
COc1ccc(C(=O)C2CCCN(Cc3cccn3-c3ccccn3)C2)c(C)c1 (configuration not stated) | 0% (inactive)
CSc1nc2nc(-c3cccc(C(F)(F)F)c3)ccn2n1 | 5% (inactive)
O=C(N/N=C/c1cc([N+](=O)[O-])ccc1O)/C(=C\c1cccs1)NC(=O)c1ccccc1 | 0% (inactive)
CC(C)C(=O)NCc1cc(-c2ccc(Cl)cc2)no1 | -2% (inactive)
O=C(COC(=O)Cn1cnc2ccccc2c1=O)NCC12CC3CC(CC(C3)C1)C2 | -4% (inactive)
C=CCC(CC=C)(C(N)=O)c1ccccc1 | 3% (inactive)
C/C(=N/OC(=O)c1c(-c2c(F)cccc2Cl)noc1C)c1cnccn1 | -2% (inactive)
CC(CO)NCC12CC3CC(CC(C3)C1)C2 (configuration not stated) | 0% (inactive)
COc1ccc(S(=O)(=O)NC(C)C)cc1C(=O)NC1CCCCC1 | -1% (inactive)
Cc1ccc2nc(C)cc(N/N=C/c3ccc(F)cc3)c2c1 | 0% (inactive)
O=C(COc1nc2ccccc2nc1N1CCOCC1)NCC(F)(F)F | -3% (inactive)
COc1ccc([N+](=O)[O-])cc1NC(=O)CC1SC(=Nc2cccc(C)c2C)N(/N=C(\C)c2ccc(C)cc2)C1=O (configuration not stated) | -1% (inactive)
Cc1ccc(C(=O)COC(=O)c2cccc(N3C(=O)c4c(C)nc5ccccc5c4C3=O)c2)cc1C | -5% (inactive)
Cn1c(-c2sccc2OCc2cccc(C(F)(F)F)c2)n[nH]c1=S | -4% (inactive)
Cc1ccc(C(=O)O)cc1N1C(=O)CCCC1=O | 0% (inactive)
Cc1nnsc1C(=O)N/N=C/c1cccc(C(F)(F)F)c1 | -2% (inactive)
O=C(Cn1c2[n+](c3ccc(C(F)(F)F)cc31)CCCCC2)Nc1c(F)cccc1F | 2% (inactive)

SMILES | inhibition
CCc1[nH]nc(C(=O)N2CCCC(CNS(=O)(=O)c3cccs3)C2)c1C (configuration not stated) | 0% (inactive)
O=C(O)c1cccc(NC(=S)N/N=C/c2c[nH]c3ccccc23)c1 | -3% (inactive)
CCOC(=O)c1ccc(NNC(C)=O)c([N+](=O)[O-])c1 | -1% (inactive)
COCCNC(=O)CCCn1c(=O)c2ccccc2n(Cc2cccc([N+](=O)[O-])c2)c1=O | 0% (inactive)
CCN1CCN(C(=O)CN(C)S(=O)(=O)c2ccc3ccccc3c2)CC1 | 0% (inactive)
Cc1ccc(C(=O)NC(=S)Nc2ccc3[nH]c(=O)[nH]c3c2)cc1C | -2% (inactive)
c1ccc2sc(NN=C3CCCC3)nc2c1 | 0% (inactive)
O=C(c1ccc(OC2CCN(Cc3ccccn3)CC2)cc1)N1CCCCCC1 | -4% (inactive)
CCCCN(CC)CCNC(=O)CCNC(=O)Cn1ccc2ccccc2c1=O | -4% (inactive)
CC(=O)N1CCN(S(=O)(=O)c2ccc(C)c([N+](=O)[O-])c2)C1C(C)C (configuration not stated) | 0% (inactive)
CCC(=O)NCc1cc(-c2nn(C)c(=O)c3ccccc23)ccc1OC | -1% (inactive)
Cc1ccc2c(CC(=O)NCc3cccs3)coc2c1 | -3% (inactive)
Cc1nn(CC(=O)NCc2ccccn2)c(C)c1[N+](=O)[O-] | 0% (inactive)
CCOC(=O)c1sc(=NC(=O)/C=C/c2cccs2)n(C)c1C | 3% (inactive)
O=c1cc(CO)oc(C(Nc2cccc([N+](=O)[O-])c2)c2ccccn2)c1O (configuration not stated) | -4% (inactive)
Cc1ccc(-c2ccc(/C=N/NC(=O)CN3CCOCC3)o2)cc1[N+](=O)[O-] | -1% (inactive)
CCc1cc(C(=O)OC)c(NC(=O)CC2Sc3ccc(C(F)(F)F)cc3NC2=O)s1 (configuration not stated) | -1% (inactive)
COc1ccc(N(CC(=O)Nc2ccc(C)cc2C)S(=O)(=O)c2ccccc2[N+](=O)[O-])c(OC)c1 | 4% (inactive)
O=C(N/N=C/c1ccco1)c1ccc(NC(=O)C2CC2)cc1 | -2% (inactive)
CC(=O)Nc1ccc(-c2csc(NC=C3C(=O)OC(C)(C)OC3=O)n2)cc1 | -8% (inactive)
COC(=O)CNC(=O)c1ccc(OC2CCN(C(=O)C3CC3)CC2)cc1 | -2% (inactive)
CC(=O)Nc1ccc(NC(=S)NC(=O)c2ccc([N+](=O)[O-])c(C)c2)cc1 | 2% (inactive)

SMILES | inhibition
CN1CCN(CC#CCC2(O)c3ccccc3-c3ccccc32)CC1 | -1% (inactive)
CC(=O)c1ccccc1NC(=O)CC1(CC(=O)O)CCCCC1 | 0% (inactive)
CCCNC(=O)OC[C@H]1O[C@H](CCO/N=C/[C@@H](NS(=O)(=O)c2ccc(C)cc2)[C@H](C)/C=C/CC(=O)OC)C=C[C@@H]1Oc1ccc(OC)cc1 | -2% (inactive)
O=C1CCC/C(=N\NC(=O)NC2CCCCC2)C1 | 1% (inactive)
Cc1ccc(Cl)c(NC(=O)CN2CCN(C=O)CC2)c1 | 0% (inactive)
CCOC(=O)N1CCC(NC(=O)COc2cc(=O)n(C)c3ccccc23)CC1 | -1% (inactive)
CCCCC(CC)CNC(=O)C(=O)C1C(=O)Nc2ccccc21 (configuration not stated) | -2% (inactive)
COC(=O)c1ccc(NC(=O)CSc2nncc3ccc(OC)c(OC)c23)cc1 | 1% (inactive)
Cc1[nH]c2ccccc2c1/C=C(/C#N)C(=O)NC(C)C | 0% (inactive)
NS(=O)(=O)c1ccc(NC(=O)COC(=O)c2ccco2)cc1 | 1% (inactive)
O=S(=O)(c1ccc(F)cc1)N1CCN(C(=S)NCc2ccco2)CC1 | -6% (inactive)
Cc1ccc(S(=O)(=O)N2CCN(C(=O)c3cccs3)CC2)cc1 | -5% (inactive)
O=C(c1ccc(F)cc1)N1CCC(n2nnc3ccccc32)CC1 | -2% (inactive)
COc1cc(C2OC(c3cc(OC)c(OC)c(OC)c3)C(C)C2C)cc(OC)c1OC (configuration not stated) | 0% (inactive)
COc1ccc(C(=O)NC2(C(F)(F)F)NC(=O)N(CCCc3ccccc3)C2=O)c(OC)c1OC (configuration not stated) | -3% (inactive)
C=CCN(Cc1nc(-c2cc(OC)c3c(c2)OCO3)oc1C)C1CCS(=O)(=O)C1 (configuration not stated) | -1% (inactive)
Cc1ccc(CN2CCN(Cc3ccccc3-c3ccco3)CC2CCO)o1 (configuration not stated) | -1% (inactive)
N#C/C(C(=S)Nc1ccccc1)=C1/NN=C(N2CCOCC2)N1c1ccccc1 | 0% (inactive)
Cc1ccc(C)c(Cn2cnc3c(oc4ccccc43)c2=O)c1 | -1% (inactive)
Cc1ccc(S(=O)(=O)Cc2cc(-c3ccc(Cl)cc3)no2)cc1 | 0% (inactive)
CN(CC(=O)NC1CCCC1)S(=O)(=O)c1cnc[nH]1 | -8% (inactive)
NC(=O)c1ccc(N2CCOCC2)nc1 | 1% (inactive)

SMILES | inhibition
O=C(CCN1C(=O)c2ccncc2C1=O)Nc1cc(F)ccc1F | 0% (inactive)
Cc1cc(NC(=O)CSCc2ccccc2C)no1 | 0% (inactive)
CC(=O)N/N=C/c1cc2c(cc1[N+](=O)[O-])OCO2 | -2% (inactive)
COc1ccc(N2CCN(C(=O)C3CCN(S(=O)(=O)c4ccc(C)cc4)CC3)CC2)cc1 | 0% (inactive)
COc1cccc(NC(=O)C(Sc2nc3ccccc3c(=O)n2CC(C)C)c2ccccc2)c1 (configuration not stated) | -1% (inactive)
S=c1[nH]cc(-c2ccc(Cl)cc2)n1-c1ccccc1 | 3% (inactive)
CSc1ccc(/C=C/C(=O)NC23CC4CC(CC(C4)C2)C3)cc1 | -2% (inactive)
O=C(/C=C/c1ccc([N+](=O)[O-])cc1)NCCSCc1ccco1 | -5% (inactive)
Cn1c(CCC(=O)OCC(=O)NCc2ccccc2Cl)nc(=O)c2ccccc21 | -2% (inactive)
CN(C)c1ccc(/C=N\S(=O)(=O)c2ccccc2)cc1 | -6% (inactive)
CCC1(CC)NC(=O)N(Cc2nc3ccccc3s2)C1=O | -2% (inactive)
COc1ccnc(Oc2ccccc2)c1-c1ncn[nH]1 | -2% (inactive)
O=C(CCSc1ccccc1)N1CCN(c2ccccc2F)CC1 | -2% (inactive)
Cc1ccc(S(=O)(=O)N(C)CC(=O)N2CCc3ccccc32)cc1 | 41% (active)
O=C(Nc1nnc(-c2ccco2)o1)c1ccc(S(=O)(=O)N2CCOCC2)cc1 | 0% (inactive)
Cc1cc(NC(=O)CN2C(=O)NC(CCc3ccccc3)C2=O)no1 (configuration not stated) | -1% (inactive)
Cc1nc(N2CCC(C)CC2)c2c(C)c(C(=O)Nc3cc(F)ccc3C)sc2n1 | -1% (inactive)
Cc1ccc(Cl)cc1NC(=O)c1ccccn1 | -2% (inactive)
Cc1c(C(=O)NC(=S)NCc2cccnc2)oc2ccccc12 | 0% (inactive)
Nc1[nH][nH]c(=O)c1N=Nc1ccc2c(c1)OCO2 | 0% (inactive)
CCOC(=O)c1c(-c2cccc(N)c2)cn2ccccc12 | 0% (inactive)
COc1ccc(-c2nc(CN3CCN(c4ncccn4)CC3)c(C)o2)cc1C | -2% (inactive)

SMILES | inhibition
Cc1ccc(S(=O)(=O)/N=C(\N)c2ccc(F)cc2)cc1 | 0% (inactive)
Cn1cc(Cl)c(C(=O)NNC(=S)Nc2cccc(Cl)c2)n1 | -1% (inactive)
O=C(CCN1C(=O)c2ccccc2C1=O)C1=NN[C@@H]2C(=O)N(c3ccc(F)cc3)C(=O)[C@H]12 | -3% (inactive)
Cc1c(CCOC(=O)c2cc([N+](=O)[O-])ccc2Cl)sc[n+]1CCCCS(=O)(=O)[O-] | -1% (inactive)
CCOC(=O)c1sc2nc(C)nc(Nc3ccc(OC)c(OC)c3)c2c1C | 3% (inactive)
CCOc1cccc(/C=C/c2ccc3ccccc3n2)c1OC(C)=O | 0% (inactive)
N#CCOc1ccc(C2=NO[C@@H]3[C@@H]4C[C@@H]([C@H]5C(=O)N(c6ccc7c(c6)OCO7)C(=O)[C@@H]45)[C@H]23)cc1 | -7% (inactive)
COc1ccc(Cl)cc1N(CC(=O)N/N=C/c1ccc(OCC(N)=O)cc1)S(C)(=O)=O | 1% (inactive)
CCCn1c(C(O)c2cc(OC)ccc2OC)nc2ccccc21 (configuration not stated) | 80% (active)
CN(C)c1ccc(C(CC(=O)O)C(=O)O)cc1 (configuration not stated) | -1% (inactive)
CCC(=O)N1c2ccccc2NC2=C(C(=O)CCC2)C1c1ccco1 (configuration not stated) | 0% (inactive)
COc1ccc(CN(C)C(=S)Nc2ccc(Cl)cc2Cl)cc1 | 1% (inactive)
CN(C)C(=O)c1cccn(Cc2cccc(C(F)(F)F)c2)c1=O | 0% (inactive)
Cc1cc(C)n2nc(SCC(=O)NC(=O)NCc3ccco3)nc2n1 | 0% (inactive)
O=C(NCCCN1CCOCC1)c1ccc(N2CCCC2)c([N+](=O)[O-])c1 | 0% (inactive)
Oc1ccc(-c2nncn2-c2ccccc2)cc1 | 0% (inactive)
CC(C(=O)NCC1CCCCC1)N(C)Cc1cccc(Cl)c1 (configuration not stated) | -1% (inactive)
CC(=O)N1CCN(S(=O)(=O)c2c(F)cc(F)c(Cl)c2F)CC1 | -1% (inactive)
CCOCC(=O)Nc1ncc(S(=O)(=O)c2ccc([N+](=O)[O-])cc2)s1 | 0% (inactive)
